Data taken from PubChem BioAssay (NCATS).
Records with an inconclusive call do not appear. Where a call stands in place of a potency, no number is given. Activity calls are given as the source filed them. Calls follow the shape of the dose curve; as a rule, active = well fitted activation curve with a large enough effect in the main read-out, with a control signal flat (not every such curve was filed as active); inconclusive = small, poorly fitted or top-dose-only effect, or effect the other way, or a change in a side signal; inactive = flat fitted curve, though single readings scatter.

molecular target: 3',5'-cyclic-AMP phosphodiesterase 4B (Homo sapiens) (UniProt Q07343); experiment: qHTS Assay for Inhibitors of PDE-IV (AID 607); conditions: HEK293 ACTOne CNG channel cells, membrane potential fluorescence; series mostly up to 22.9 µM
Sequence (Q07343 whole entry, looked up): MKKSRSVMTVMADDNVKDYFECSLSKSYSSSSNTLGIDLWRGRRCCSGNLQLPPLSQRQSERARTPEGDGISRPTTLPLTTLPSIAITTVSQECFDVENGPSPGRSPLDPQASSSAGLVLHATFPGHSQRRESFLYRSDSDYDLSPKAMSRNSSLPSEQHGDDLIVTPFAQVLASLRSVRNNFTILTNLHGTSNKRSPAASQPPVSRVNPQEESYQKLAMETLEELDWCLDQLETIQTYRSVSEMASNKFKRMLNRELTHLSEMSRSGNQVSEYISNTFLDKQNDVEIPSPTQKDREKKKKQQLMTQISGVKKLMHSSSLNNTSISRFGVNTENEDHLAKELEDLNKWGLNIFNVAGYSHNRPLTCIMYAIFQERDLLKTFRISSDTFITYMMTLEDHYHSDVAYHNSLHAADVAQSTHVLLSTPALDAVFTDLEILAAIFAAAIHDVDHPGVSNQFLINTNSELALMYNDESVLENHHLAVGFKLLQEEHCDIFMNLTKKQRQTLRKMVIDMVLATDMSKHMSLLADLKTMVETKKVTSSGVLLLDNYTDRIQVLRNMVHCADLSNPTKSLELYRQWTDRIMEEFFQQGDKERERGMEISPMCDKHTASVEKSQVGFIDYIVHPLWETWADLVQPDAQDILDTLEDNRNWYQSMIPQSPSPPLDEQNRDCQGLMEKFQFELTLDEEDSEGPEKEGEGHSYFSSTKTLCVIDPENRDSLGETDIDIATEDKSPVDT
How it was run: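 Cell-based read-out of cAMP via a modified cyclic nucleotide-gated channel and membrane potential dye (535/590 nm) in HEK293 cells expressing PDE4 endogenously. Compounds tested up to 22.9 uM final; 100 uM RO 20-1724 reference.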
Potency is read from the fitted curve at half-maximal effect.

| SMILES | Potency |
| --- | --- |
| CCCn1c(C)c(C(=O)c2ccc3ccccc3c2)c2ccccc21 | inactive |
| CP(=O)(O)C1=CCNCC1 | inactive |
| NC(=O)CI | inactive |
| CC(C)NP(=O)(NC(C)C)OP(=O)(NC(C)C)NC(C)C | inactive |
| O=P(O)(O)C(Cl)(Cl)P(=O)(O)O | inactive |
| C[C@@H]1[C@@H]2Cc3ccc(O)cc3[C@@]1(C)CCN2CC1CC1 | inactive |
| CC(C)(C)c1cc(O)ccc1O | inactive |
| CN(N=O)c1ccc(O)c(O)c1 | inactive |
| Cc1[nH]c2ccc(O)cc2c1CCN | inactive |
| OCc1cnc[nH]1 | inactive |
| C[C@@H]1O[C@H](C[N+](C)(C)C)CS1 | 1260 nM (active) |
| O=c1c2ccccc2[se]n1-c1ccccc1 | inactive |
| O=c1ccc2[nH]cc(C3=CCNCC3)c2[nH]1 | inactive |
| CCCN(CCC)C1Cc2cc(OC)c(OC)cc2C1 | inactive |
| CN1CCC(c2c[nH]c3ccc(O)cc23)CC1 | inactive |
| N#CCCN | inactive |
| NCCCP(=O)(O)O | inactive |
| NC(=O)COc1c(F)cc(SCCNS(=O)(=O)c2ccccc2)cc1F | inactive |
| NC(N)=NOCC[C@H](N)C(=O)O | inactive |
| CN(N=O)c1cc(O)ccc1O | inactive |
| COc1ccc2[nH]c3c(c2c1)CCNC3 | inactive |
| CCCN(CCC)[C@@H]1CCc2cccc(O)c2C1 | inactive |
| C[N+]1(C)[C@@H]2CC[C@H]1CC(OC(=O)c1c[nH]c3ccccc13)C2 (some centres undefined) | inactive |
| CC(=O)NBr | inactive |
| c1ccc2c(N3CCNCC3)cccc2c1 | inactive |
| NNC(=O)c1ccc(O)cc1 | inactive |
| CCCN(CCC)CCc1c[nH]c2ccc(C(N)=O)cc12 | inactive |
| NCCc1ccc(S(=O)(=O)F)cc1 | inactive |
| Cc1sc2ccccc2c1CC1=NCCN1 | inactive |
